In PubChem BioAssay one finds composite z-score and z-score data, which are given here for seven compounds.

Activity calls are given as the source filed them.

Test [1] relates to PRMT1 (protein arginine N-methyltransferase 1). The test is described as follows: small molecules binding arginine methyltransferase PRMT1 – biochemical, small-molecule microarray, 635 nm fluorescence, primary screen (AID 1088).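 Also: binding of Prmt1 protein to compounds spotted on small-molecule microarray slides.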 The following applies: higher = more signal.
Test [2] in a line: growth effects on S. cerevisiae YJM789 – YJM789 clinical isolate, OD600, 24 h, basal, primary screen (AID 1089).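 Also: growth of clinical yeast isolate S. cerevisiae YJM 789 seeded 1000 cells per well; test concentration not given here.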 Conditions: higher = more signal, called active from +8 up or from −8 down.
The nature of test [3]: S. pombe growth modifiers, basal conditions – strain 972, OD600, 24 h, no modulator, primary screen (AID 1090).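 Also: basal condition with compound alone and no growth modifier present; test concentration not given here.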 The following applies: S. pombe 972 growth, higher = more signal, called active from +8 up or from −8 down.
Test [4] in a line: budding yeast growth modifiers under rapamycin – strain BY4716, OD600, 96 h, primary screen (AID 1091). Also: test concentration not given here. The following applies: S. cerevisiae BY4716 + rapamycin, higher = more signal, called active from +8 up or from −8 down.
For test [5], the target named is Torsin-1A-interacting protein 2 (Homo sapiens) (UniProt Q8NFQ8). Kind of test: small molecules binding lysate-expressed LULL1 – cell lysate, human LULL1 lysate, 635/667 nm fluorescence, primary screen (AID 1092).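 Also: probe is lysate of COS7 cells overexpressing human LULL1; score merges per-feature 667 nm fluorescence with signal-to-noise.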 The following applies: small-molecule microarray, hLULL1 lysate binding, 635 nm fluorescence; higher = more signal.
Sequence of Torsin-1A-interacting protein 2 (Homo sapiens) (Q8NFQ8 whole entry, looked up): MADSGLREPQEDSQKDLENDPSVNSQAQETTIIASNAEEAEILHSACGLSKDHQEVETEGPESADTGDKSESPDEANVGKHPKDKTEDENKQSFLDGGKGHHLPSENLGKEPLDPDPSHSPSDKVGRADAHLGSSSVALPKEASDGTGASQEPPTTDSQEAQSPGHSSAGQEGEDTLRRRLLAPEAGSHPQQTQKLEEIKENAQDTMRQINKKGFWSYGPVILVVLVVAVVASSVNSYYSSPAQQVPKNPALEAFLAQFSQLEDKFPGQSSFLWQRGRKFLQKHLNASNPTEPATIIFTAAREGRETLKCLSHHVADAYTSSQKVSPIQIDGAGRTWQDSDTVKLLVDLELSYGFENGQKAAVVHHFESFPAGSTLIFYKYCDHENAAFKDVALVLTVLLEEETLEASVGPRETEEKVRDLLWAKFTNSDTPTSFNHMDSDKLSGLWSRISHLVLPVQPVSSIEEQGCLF
Test [6] is described as follows: optical density change of DRC41 E. coli – strain DRC41, OD650, 24 h, E. coli filamentation project, primary screen (AID 1093).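 Also: MC1000 strain lacking acrAB efflux and sulA so SOS filamentation is blocked; test concentration not given here.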 The following applies: E. coli DRC41 growth, higher = more signal, called active from +8 up or from −8 down.
Test [7] can be described thus: probe aLefty2 binding to arrayed compounds – biochemical, biotinylated probe, 635/667 nm fluorescence, primary screen (AID 1094).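 Also: score merges spot fluorescence near 667 nm with spot signal-to-noise ratio.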 The following applies: small-molecule microarray, higher = more signal.
In test [8] the test system is Noggin (protein binding on small-molecule microarray). The test is described as follows: small molecules binding Noggin protein – biochemical, 635/667 nm fluorescence, primary screen (AID 1095).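 Also: score merges 667 nm feature fluorescence with signal to noise over triplicate slides.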 The following applies: 635 nm fluorescence, higher = more signal.
For test [9], the target named is Neurogenic locus notch homolog protein 3 (Homo sapiens) (UniProt Q9UM47). The test is described as follows: small molecules binding NOTCH3 protein – biochemical, 635/667 nm fluorescence, primary screen (AID 1096). The following applies: small-molecule microarray, 635 nm fluorescence, higher = more signal.
Sequence of Neurogenic locus notch homolog protein 3 (Homo sapiens) (Q9UM47 whole entry, looked up): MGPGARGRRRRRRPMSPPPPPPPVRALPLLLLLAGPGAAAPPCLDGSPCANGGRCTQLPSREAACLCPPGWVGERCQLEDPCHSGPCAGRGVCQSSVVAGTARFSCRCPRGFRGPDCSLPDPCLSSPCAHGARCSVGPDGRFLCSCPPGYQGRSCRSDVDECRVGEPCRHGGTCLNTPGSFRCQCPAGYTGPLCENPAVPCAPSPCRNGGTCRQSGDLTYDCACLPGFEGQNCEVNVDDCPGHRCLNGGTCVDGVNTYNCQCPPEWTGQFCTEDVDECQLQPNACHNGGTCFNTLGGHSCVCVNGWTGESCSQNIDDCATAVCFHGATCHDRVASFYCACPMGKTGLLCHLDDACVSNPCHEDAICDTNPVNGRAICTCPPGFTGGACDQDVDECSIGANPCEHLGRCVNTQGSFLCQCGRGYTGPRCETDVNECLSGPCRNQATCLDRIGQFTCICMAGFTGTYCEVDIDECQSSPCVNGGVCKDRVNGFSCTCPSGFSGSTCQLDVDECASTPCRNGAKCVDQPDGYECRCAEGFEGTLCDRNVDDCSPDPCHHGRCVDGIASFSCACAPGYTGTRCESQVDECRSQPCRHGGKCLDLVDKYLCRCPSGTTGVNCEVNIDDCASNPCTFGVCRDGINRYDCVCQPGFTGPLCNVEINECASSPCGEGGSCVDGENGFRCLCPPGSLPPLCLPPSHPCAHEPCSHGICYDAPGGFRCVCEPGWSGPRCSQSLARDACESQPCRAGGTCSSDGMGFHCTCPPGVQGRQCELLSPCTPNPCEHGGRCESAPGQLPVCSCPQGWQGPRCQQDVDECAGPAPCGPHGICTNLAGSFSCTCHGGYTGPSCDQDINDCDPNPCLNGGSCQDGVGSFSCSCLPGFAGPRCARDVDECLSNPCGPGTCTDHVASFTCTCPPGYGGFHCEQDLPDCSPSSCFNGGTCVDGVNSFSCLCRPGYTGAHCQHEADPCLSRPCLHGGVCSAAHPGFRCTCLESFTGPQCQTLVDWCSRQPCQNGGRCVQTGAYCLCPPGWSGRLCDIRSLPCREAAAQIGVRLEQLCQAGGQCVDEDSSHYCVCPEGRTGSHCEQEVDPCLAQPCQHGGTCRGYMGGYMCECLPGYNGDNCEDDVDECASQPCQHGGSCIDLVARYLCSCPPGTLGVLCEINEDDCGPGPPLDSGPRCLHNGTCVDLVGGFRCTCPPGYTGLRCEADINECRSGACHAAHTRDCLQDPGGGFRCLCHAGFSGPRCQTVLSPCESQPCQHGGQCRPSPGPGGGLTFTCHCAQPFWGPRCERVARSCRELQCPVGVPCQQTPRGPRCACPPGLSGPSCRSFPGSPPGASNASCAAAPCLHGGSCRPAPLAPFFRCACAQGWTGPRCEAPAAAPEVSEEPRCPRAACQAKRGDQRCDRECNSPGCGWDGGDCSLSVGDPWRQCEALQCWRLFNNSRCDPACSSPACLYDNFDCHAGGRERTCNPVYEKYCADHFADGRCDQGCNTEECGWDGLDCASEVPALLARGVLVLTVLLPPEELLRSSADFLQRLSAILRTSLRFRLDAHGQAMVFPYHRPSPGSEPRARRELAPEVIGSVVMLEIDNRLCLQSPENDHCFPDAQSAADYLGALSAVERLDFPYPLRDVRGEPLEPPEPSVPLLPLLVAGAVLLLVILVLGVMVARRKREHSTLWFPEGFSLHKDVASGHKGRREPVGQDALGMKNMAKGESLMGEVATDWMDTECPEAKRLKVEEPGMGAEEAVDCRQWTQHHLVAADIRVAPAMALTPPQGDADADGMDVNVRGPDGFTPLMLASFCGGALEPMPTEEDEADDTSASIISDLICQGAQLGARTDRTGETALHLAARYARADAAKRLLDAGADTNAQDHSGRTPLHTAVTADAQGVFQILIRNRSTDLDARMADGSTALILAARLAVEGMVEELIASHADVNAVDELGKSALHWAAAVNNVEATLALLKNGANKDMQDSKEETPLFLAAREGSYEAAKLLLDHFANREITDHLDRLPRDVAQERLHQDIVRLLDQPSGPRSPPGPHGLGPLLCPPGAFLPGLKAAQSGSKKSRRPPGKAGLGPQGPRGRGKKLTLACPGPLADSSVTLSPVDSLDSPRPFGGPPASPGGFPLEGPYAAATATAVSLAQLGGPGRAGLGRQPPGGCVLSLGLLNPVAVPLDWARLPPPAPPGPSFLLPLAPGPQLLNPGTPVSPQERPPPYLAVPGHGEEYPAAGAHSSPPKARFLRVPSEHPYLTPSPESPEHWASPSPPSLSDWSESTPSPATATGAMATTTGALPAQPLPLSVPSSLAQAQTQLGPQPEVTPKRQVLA
Test [10] in a line: probe aEGFR binding to arrayed compounds – biochemical, biotinylated probe, 635/667 nm fluorescence, primary screen (AID 1097).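 Also: probe is a biotinylated anti-EGFR antibody binding compounds printed on slides; score combines fluorescence near 667 nm and signal to noise of each spot.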 Conditions: small-molecule microarray, higher = more signal.

For `CCC[C@@H]1C[C@@]1(CCC)[C@@H](NP(=O)(c1ccccc1)c1ccccc1)c1ccc(Cl)cc1`, the composite z-score in test [1] was -0.189; in test [5], 0.334; in test [7], -0.0703; in test [8], 0.112; in test [9], -0.151; in test [10], -0.233. For the same compound, the z-score in [2] was 1.2 (inactive); in test [3], 0.095 (inactive); in test [4], 0.956 (inactive); in test [6], -1.79 (inactive).
With `O=c1cccc(-c2ccc(C(F)(F)F)cc2)o1`, the composite z-score is -1.99 in [1]; -0.0985 in test [5]; -0.16 in test [7]; -0.161 in test [8]; -0.894 in test [9]; -0.22 in [10]. For the same compound, the z-score was -2.99 (inactive) in [2], -8.39 (active) in test [3], 0.427 (inactive) in [4] and -0.491 (inactive) in [6].
As for `CC(C)N1CC=CC23O[C@@H]4C=CCOC(=O)[C@@H]4[C@H]2C(=O)N(C(C)CO)[C@@H]3C1=O` (stereo not given in full), the composite z-score in test [1] was -1; in test [5], -0.163; in test [7], 0.119; in [8], -1.03; in test [9], -0.66; in test [10], -0.199. For the same compound, the z-score in test [2] was -0.741 (inactive); in [3], -0.06 (inactive); in test [4], -0.0277 (inactive); in test [6] it was -0.0334 (inactive).
On to `C=C(COC)/C(=C/C[C@@H](OC(=O)c1ccncc1)c1ccc(CO)o1)c1cnc2ccccc2c1`, for which the composite z-score in [1] was 1.55; in [5], 1.59; in [7], -0.112; in test [8] it was 1.88; in [9], 1.02; in test [10], -0.0059. Besides, the z-score in [2] is -0.854 (inactive); in test [3], 0.536 (inactive); in test [4] it was 0.14 (inactive); in test [6], 0.647 (inactive).
On to `CC(C)(C)OC(=O)CC[C@]1(C(=O)NCCN2CCOCC2)N=C(c2ccc(OCCCO)cc2)O[C@H]1c1ccccc1N=[N+]=[N-]`, for which the composite z-score in test [1] was 1.49; in test [5] it was 3.38; in test [7], 0.373; in [8], -0.238; in test [9], 0.412; in test [10], 0.0988. Further, the z-score in test [2] is -0.417 (inactive); in test [3], -0.437 (inactive); in test [4] it was -0.535 (inactive); in test [6], 0.102 (inactive).
Turning to `CCOC(=O)C[C@H]1[C@H](OC(=O)Cc2ccc3c(c2)OCO3)[C@@H](NC(=O)C2CCCCC2)c2cc(OCCCO)ccc2N1C(=O)c1ccc2ccccc2n1`, the composite z-score was 0.688 in test [1]; 1.34 in [5]; -0.0798 in test [7]; 1.98 in test [8]; 1.09 in test [9]; 0.0428 in test [10]. The z-score in [2] was 0.327 (inactive); in test [3] it was -1.46 (inactive); in test [4], -0.591 (inactive); in test [6] it was 0.848 (inactive).
As for `CN1C(=O)C2C=CC(C(O)Cc3ccccc3)N(N(c3ccccc3)c3ccccc3)C2C1=O` (stereo not given), the composite z-score was 0.795 in test [1]; 2.22 in test [5]; 0.107 in test [7]; 0.218 in [8]; 0.839 in test [9]; -0.137 in test [10]. In addition, the z-score in test [2] was -0.179 (inactive); in [3], 0.759 (inactive); in [4], 1.11 (inactive); in [6], -1.39 (inactive).
